# Measurements taken from PubChem BioAssay AID488857 (Sanford-Burnham Center for Chemical Genomics, 2010).
# Among all 1,400 compounds or so, about 560 (40%) were called active.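 The calls were made as follows: active = mean inhibition over duplicate tests at 10 µM above 50%; inactive = the rest.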 The set was probably picked from earlier hits. This is one part of the list.
# Assay: ASC/caspase-1 reporter retest in S. cerevisiae at one dose, specificity check for NALP1 project (AID 488857)
# Details: S. cerevisiae ASC/Caspase-1, beta-galactosidase luminescence, 24 h; at 10 µM; stronger effect = higher value
row,SMILES,inhibition
1,COc1cccc(CNc2ccc3c(c2)CCC3)c1,30.4% (inactive)
2,Clc1ccc(Cn2c(/C=C/c3ccco3)nc3ccccc32)cc1,46.5% (inactive)
3,CCOC(=O)C1=NN(C(=O)c2ccc(C)cc2)C(O)(c2ccc(Cl)cc2)C1 (stereo not drawn),50.6% (active)
4,CCC(=O)Nc1cccc(-c2nc3ccccc3o2)c1,78.7% (active)
5,O=C1C=CC(=O)N1c1ccc(OC(F)F)cc1,71% (active)
6,CN(C)C(CNC(=O)CCCOc1ccccc1)c1ccco1 (stereo not drawn),39.1% (inactive)
7,COc1cccc(CNC(=O)CSc2ccc(-c3ccncc3)nn2)c1,27.2% (inactive)
8,Nc1[nH]c(=O)ncc1F,81.2% (active)
9,Cc1cs/c(=N\N=C\c2ccccc2)n1Cc1ccco1,54.1% (active)
10,CCN1CCN(c2cc3c(cc2F)c(=O)c(C(=O)O)cn3C2CC2)CC1,36.3% (inactive)
11,CCCCCCOc1ccc(N2C(=O)CC(N3CCC(C(=O)OCC)CC3)C2=O)cc1 (stereo not drawn),45.4% (inactive)
12,O=C(CCCN1C(=O)c2ccccc2C1=O)Oc1ccc(Cl)cc1,31.9% (inactive)
13,CCOC(=O)c1cnc2ccccc2c1Nc1cc(C(=O)O)ccc1C,28.2% (inactive)
14,COc1cc(C)ccc1OCCOCCOc1ccc([N+](=O)[O-])cc1,65.2% (active)
15,CCc1cccc2c(C(=O)CSc3nncn3-c3ccc(OC)cc3)c[nH]c12,38.1% (inactive)
16,CNC(=O)C(NC(=O)c1ccccc1)=C(C)C,38.2% (inactive)
17,O=C(Nc1ccccc1)Nc1ccc(Br)cc1F,73.9% (active)
18,CC(C)CC(=O)/C(=C\c1ccc(Cl)cc1Cl)n1cncn1,101% (active)
19,CSc1ccc(CN(C)CC(=O)Nc2ccc(C)cc2Br)cc1,52.6% (active)
20,O=C(c1ccccc1-c1ccccc1)N1CCN(c2ccccn2)CC1,35.6% (inactive)
21,Cn1ncc(S(=O)(=O)Cc2ccccc2)c(Cl)c1=O,39.1% (inactive)
22,O=C(Cc1ccc(Cl)cc1)Oc1cccc2cccnc12,29.8% (inactive)
23,Cc1nc2c(=O)n(C)c(=O)n(C)c2nc1Cl,25.6% (inactive)
24,O=CC1=C(c2ccccc2)Oc2ccccc2O1,93.3% (active)
25,Cc1c(N)c(C(C)(C)C)cc(C(C)(C)C)c1[N+](=O)[O-],35.1% (inactive)

row,SMILES,inhibition
1,Cc1ccc(C(=O)CCC(=O)O)cc1,26.7% (inactive)
2,Cc1c([N+](=O)[O-])c(C(=O)Nc2ccc3c(c2)OCCO3)nn1C,24.6% (inactive)
3,CCOC(=O)c1ccccc1NC(=O)COc1cc(=O)n(CC)c2ccccc12,33.4% (inactive)
4,Cc1cc(OCCN2CCCC2)cc(C(C)C)c1,53.9% (active)
5,CCCOc1ccc(C(=O)c2nc3c(n2O)CCCCC3)cc1,52% (active)
6,Cc1ccc(/C=N/NC(=O)c2ccc3nc[nH]c3c2)o1,47.4% (inactive)
7,C#CCCCCCCC#CCN(C)C,33.6% (inactive)
8,COc1ccc(Nc2ccnc(Nc3ccc(OC)cc3)n2)cc1,64.2% (active)
9,Brc1cccc(OCCN2CCCCC2)c1,49.1% (inactive)
10,CC1CCN(CCOc2ccc(OCc3ccccc3)cc2)CC1,59.3% (active)
11,Cc1ccccc1OCCCSc1nc2ccccc2[nH]1,75% (active)
12,Cc1ccccc1OCC(=O)Nc1cccc(N(C)S(C)(=O)=O)c1,34.6% (inactive)
13,COC(=O)c1sccc1NC(=O)c1csc(C)c1,49% (inactive)
14,CCSc1nnc(NC(=O)c2ccc(C)o2)s1,59.5% (active)
15,CC1=C(OC(=O)c2ccc(Br)cc2)C(C)(C)C(c2ccccc2)OC1=O (stereo not drawn),22% (inactive)
16,O=C(CCSc1nc2cc(Cl)ccc2o1)N1CCOCC1,32.5% (inactive)
17,CN(C)C(=N)c1n[nH]nc1SCc1ccccc1,27.9% (inactive)
18,Cc1cccc(/C=N/n2c(-c3cc(-c4ccccc4)n[nH]3)n[nH]c2=S)c1,53.3% (active)
19,OC(CNCCC1C=Nc2ccccc21)Cn1c2ccc(Cl)cc2c2cc(Cl)ccc21 (stereo not drawn),53.8% (active)
20,O=C(NCCCc1ccccc1)c1ccccc1O,47.4% (inactive)
21,Cc1cccc(N/C=C/C(=C(C#N)C#N)N(C)C)c1,38.1% (inactive)
22,CC(C)CC(=O)c1c[nH]c(C(=O)NCc2cccs2)c1,38.2% (inactive)
23,CCN(C(=O)COC(=O)c1cccnc1Nc1cccc(C(F)(F)F)c1)C1CCS(=O)(=O)C1 (stereo not drawn),29.9% (inactive)
24,CCOc1oc(-c2ccc(OC)cc2)nc1C(F)(F)F,40.6% (inactive)
25,CC(=O)Nc1ccc2nc(CN3CCC(CO)(CCc4ccccc4)CC3)ccc2c1,36.4% (inactive)

row,SMILES,inhibition
1,CC1CCc2nc3sc4c(c3c(N)c2C1)CCCC4 (stereo not drawn),93.2% (active)
2,CC(OC(=O)CC(NC(=O)c1ccccc1Cl)c1ccccc1)C(=O)Nc1cccc(Cl)c1Cl (stereo not drawn),34.5% (inactive)
3,N/C(Cc1ccc(Cl)cc1)=N\OC(=O)C1CCCCC1,47.5% (inactive)
4,CCOC(=O)c1c(C)[nH]c2c1-c1ccccc1C(=O)C2=O,26.6% (inactive)
5,Cc1[nH]n(-c2ccccc2)c(=O)c1C(C[N+](=O)[O-])c1ccc(Cl)cc1 (stereo not drawn),87.4% (active)
6,COc1ccc(N2C(=O)C3[C@@H](C2=O)C2(Cl)C(Cl)=C(Cl)C3(Cl)C2(OC)OC)cc1 (stereo partly drawn),50.2% (active)
7,COC(=O)/C=C/C(=O)N1CCN(c2cccc(Cl)c2)CC1,62.8% (active)
8,O=C(O)c1ccc(S(=O)(=O)/N=C2\C=C(Nc3ccccc3F)C(=O)c3ccccc32)cc1,100% (active)
9,c1ccc2c(Nc3nc(N4CCOCC4)c4ccccc4n3)cccc2c1,95% (active)
10,Cc1ccc(Nc2cc(C)nc(NCc3ccccc3)n2)cc1,61.2% (active)
11,COc1ccc(-c2csc3ncnc(Oc4cccc5ccc(C)nc45)c23)cc1,71.4% (active)
12,COCCNC(=O)c1ccc(C)c(S(=O)(=O)Nc2ccc(C)cc2)c1,27.9% (inactive)
13,O=C(O)C1C2C=CC(C2)C1C(=O)NCc1ccc(Cl)c(Cl)c1 (stereo not drawn),45.9% (inactive)
14,O=C(CN1CCCCC1)Nc1nc(-c2ccc(F)c(F)c2)cs1,55.9% (active)
15,CC(C)(C)OC(=O)NCCCCCc1nnc(SCc2ccccc2)o1,71.4% (active)
16,CC1=CC(C)(C)Nc2ccc(OC(=O)C(C)N3C(=O)c4ccccc4C3=O)cc21 (stereo not drawn),39.1% (inactive)
17,O=C(O)c1ccc2c(c1)N(Cc1cccc(F)c1)C(=O)CS2,19.6% (inactive)
18,Cc1ccc(Cl)cc1N1CCN(S(C)(=O)=O)CC1,33.1% (inactive)
19,CCOCCCn1c(=NC(C)=O)c(C(=O)OCC)cc2c(=O)n3ccccc3nc21,19.2% (inactive)
20,COC(=O)c1c(S(=O)(=O)NCc2ccccc2)sc(C(=O)O)c1C,32.3% (inactive)
21,CCN1CCN(C(=O)N[C@@H](C(=O)N[C@@H]2C(=O)N3[C@@H]2SC(C)(C)[C@@H]3C(=O)O)c2ccccc2)C(=O)C1=O,39.1% (inactive)
22,O=C1CC(c2cccc(Cl)c2)CC(O)=C1C=Nc1cccc(Cl)c1 (stereo not drawn),53.5% (active)
23,C=CCNc1oc(COc2ccc(C)cc2)nc1C#N,56.6% (active)
24,COC(=O)c1c(N)c(C#N)c2n1CCCCC2,37.8% (inactive)
25,Clc1ccc2c(N/N=C/c3cccc(Br)c3)ccnc2c1,57% (active)

row,SMILES,inhibition
1,CCn1c(C)[n+](CC(O)COCC2CC=CCC2)c2ccccc21 (stereo not drawn),41.3% (inactive)
2,OCCNc1c2ccccc2nc2c(F)c(F)c(F)c(F)c12,23.1% (inactive)
3,CC1CCCCN1S(=O)(=O)c1cnc(Cl)c(Br)c1 (stereo not drawn),59.8% (active)
4,COC(=O)Nc1sc2nc(C)cc(C)c2c1-n1cccc1,67.7% (active)
5,O=c1cc(-c2ccccc2)[nH]c2nc3ccccc3n12,44.1% (inactive)
6,Oc1c(CN2CCCCC2)cc(Br)c2cccnc12,49% (inactive)
7,Oc1oc(-c2ccccc2)nc1C=Nc1cccc2ccccc12,32.5% (inactive)
8,c1ccc(-c2c[nH]c3[n+]2CCCCC3)cc1,52.4% (active)
9,COc1ccccc1/C=N\N=C(\N)c1ccccn1,48.5% (inactive)
10,Cc1nc(/N=C(\N)NC(=O)N2c3ccccc3Sc3ccccc32)nc2ccccc12,53.6% (active)
11,CCOc1cc(C(=O)OCC(=O)Nc2ncc(Cl)c(C)c2Cl)ccc1OCC(=O)N1CCOCC1,33.8% (inactive)
12,N#C/C(=C/c1cccs1)c1nc2ccccc2[nH]1,98.2% (active)
13,COC(=O)c1cc(=O)n(-c2c(Cl)cc(C(F)(F)F)cc2Cl)[nH]1,34.8% (inactive)
14,CCC(C)(C)NCC(=O)Nc1ccc(OC(F)(F)F)cc1,27.4% (inactive)
15,CCOC(=O)NC1(NCc2ccccc2)Oc2ccccc2O1,38.3% (inactive)
16,CCCn1c(-c2cccnc2Cl)nc2cc(Cl)c(Cl)cc21,47.9% (inactive)
17,CCCCNC(=O)C(=O)N/N=C/c1cccc(Br)c1,37.1% (inactive)
18,Cc1cccc2sc(N(CCCN(C)C)C(=O)c3sc4ccccc4c3Cl)nc12,63.2% (active)
19,Nc1ccccc1-c1nc2ccccc2[nH]1,83% (active)
20,COc1ccc2[nH]c(C)c(CCNC(=S)Nc3cc(C)cc(C)c3)c2c1,17% (inactive)
21,S=C1SCN(Cc2cccnc2)CN1Cc1cccnc1,89.2% (active)
22,Cc1c(-c2ccccc2)[n+](=O)c2c(n1[O-])CCC2,-7.75% (inactive)
23,CC1CCN(Cc2ccc(-c3nn[nH]n3)cc2)CC1,39.5% (inactive)
